HCMV inh: blocks human cytomegalovirus replication; HFF cells, HCMV-luciferase reporter, 72 h; active compounds read low; activity change, negative = inhibition, % at 57.5 µM; hit rate 4.5% among 410,000; in the data active = activity change below about -60%; inconclusive = no clear call, values can overlap the other calls; inactive = above about -39%; note: % is set by controls: 0 for no effect and ±100 for the full control effect
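After 16 h attachment at 37C, HFF cells received test compound and HCMV-luciferase (1 PFU/cell); reporter luminescence read 72 h later, data normalized against buffer-only and known inhibitor Salinomycin.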
Pf growth 96h: inhibits malaria parasite growth, 96 h. P. falciparum luciferase reporter growth, 96 h. Potency, µM (titrated, usually from 28.7 µM), for inactives: top-dose activity change, negative = inhibition, actives largely listed as inhibitors. hit rate 6.9% among 320,000. AID 504834; note: potency is the fitted concentration of half-maximal effect; % is set by controls: 0 for no effect and ±100 for the full control effect
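P. falciparum expressing integrated firefly luciferase grown in erythrocytes (2% hematocrit, 0.05% parasitemia final) with compounds for 96 hours at 37 C, 5% CO2. Growth inhibition read as loss of luminescence after adding luciferase detection reagent.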
HCV inh: inhibitors of hepatitis C virus infection. AID 651820. hit rate 3.4% among 340,000. Potency, µM (titrated, usually from 41.8 µM), without a hit: at the highest dose activity change, negative = inhibition, hits mostly inhibitors. Huh7.5.1 HCVcc-Cre infection, luciferase reporter, 44 h; note: potency is the fitted concentration of half-maximal effect; % is set by controls: 0 for no effect and ±100 for the full control effect
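Seed cells (1,000/well) for 4 h; treat with compound and infect with HCVcc-Cre, moi about 0.5. Incubate 44 h, then detect luciferase activity.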
Cycloheximide cs: counter-screen hit for Shiga toxin inhibitors, cycloheximide. cell reporter, cycloheximide protein synthesis inhibition counterscreen. max response, %. hit rate 12% among 300,000; in the data active = max response mostly above about 13%, no sharp cut-off; inactive = mostly below about 14%; note: read at 38.3 µM for the half of the compounds with a filed dose; 0% is about no effect
Pf growth 48h: inhibits P. falciparum growth in the first generation, 48 h; P. falciparum luciferase growth in erythrocytes, 48 h; Potency, µM (titrated, usually from 28.7 µM), without a hit: top-dose activity change, negative = inhibition, most hits filed as inhibitors; hit rate 5.9% among 310,000; note: potency is the fitted concentration of half-maximal effect; % is set by controls: 0 for no effect and ±100 for the full control effect
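Read-out is firefly luciferase luminescence from an integrated reporter in P. falciparum, so falling signal marks reduced parasite growth. Infected erythrocytes were at 2% hematocrit and 0.1% parasitemia (final) in Albumax-supplemented RPMI 1640.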
Shiga toxin inh: inhibitors of Shiga toxin in Vero cells | Vero cells, Shiga toxin protein synthesis inhibition reporter | inhibition, % at 38.7 µM | hit rate 9.2% among 290,000 | AID 2315; in the data active = inhibition mostly above about 28%, no sharp cut-off; inactive = mostly below about 43%; note: 0% is about no effect
* = called active by the depositor; ? = inconclusive; . = no result shown; + = active, no number; [ ] = remark or other dose. A selection: hits, their analogues and other compounds. The true share with any hit is near 21%. Unless noted, calls come from the whole dose curve; as a rule, active = well fitted inhibition curve with a large enough effect; inconclusive = small, poorly fitted or top-dose-only effect, or another doubt; inactive = no such curve, though single readings can be large or run the other way.

SMILES	HCMV inh	Pf growth 96h	HCV inh	Cycloheximide cs	Pf growth 48h	Shiga toxin inh
COc1ccc(C(=O)Nc2ccc(-c3ccc(C)o3)cc2)cc1S(=O)(=O)N1CCOCC1	-96*	.	2.5µM*	19*	?	48
O=C(c1ccco1)N1CCN(C(=O)N2c3ccccc3Sc3ccccc32)CC1	?	?	?	-2	12µM*	13
CCc1c(C)nc2cc(-c3cc(OC)cc(OC)c3)nn2c1N1CCCC1	?	.	?	-4	?	-10
CN(Cc1ccccc1)C(=O)C(=O)c1c[nH]c2ccccc12	-70*	.	.	.	.	.
O=C(Nc1cccnc1)OC1CCCCC1	-1	42%	0%	19*	75%	36
O=C(Nc1cccc(Cl)c1)N1Cc2ccccc2Oc2ncccc21	18	.	.	.	.	.
Cc1ccc(C)c(CNC(=O)c2cnc3sc(N4CCCC4)nn3c2=O)c1	1	.	.	.	.	.
Cn1nc(C(=O)OCC(=O)Nc2ccc3ccccc3c2)c2ccccc2c1=O	7	30%	12%	-1	-1%	-6
O=C(Nc1cccc(-c2cn3c(n2)SCC3)c1)c1ccc2c(c1)OCO2	-21	210%	-27%	31	55%	116*
CC(=O)Nc1nnc(SCC(=O)N2C(C)CCCC2C)s1 (stereo unspecified)	8	12µM*	4%	-4	3%	-6
O=C(CSCc1ccccc1)Nc1cccc(F)c1	50	?	1%	38*	76%	77*
CC1CCc2sc(NC(=S)NC(=O)c3ccccc3)c(C#N)c2C1 (stereo unspecified)	?	63%	?	26*	39%	+
COc1ccccc1N(C(=O)c1cncc(Br)c1)c1nc(-c2ccc(C)cc2)cs1	-19	7.4µM*	?	6	?	-1
O=C(CSc1c(Cl)cccc1Cl)N1CCC(c2nc3ccccc3s2)CC1	-37	?	?	-3	-2%	-10
CCOCCCNC(=O)c1cc(Sc2ccc(F)cc2)nc2ccccc12	-62*	13µM*	5%	-1	17%	-3
Cc1nn(Cc2c(F)c(F)c(F)c(F)c2F)c(C)c1NC(=O)c1ccc(COc2ccccc2Cl)o1	-66*	?	16µM*	-3	?	21
CC(C)(C)c1ccc(/C=N/NC(=O)CN2CCS(=O)(=O)CC2)cc1	-26	35%	7%	-1	8%	-1
CC1CC(C)CN(S(=O)(=O)c2cccc3cccnc23)C1 (stereo unspecified)	-32	?	-4%	1	.	7
CCc1sc(NC(C)=O)nc1-c1ccccc1	23	?	3%	-1	22%	-2
C/C(=N\Nc1cccc(Cl)c1)c1ccncc1	66	-15%	?	24*	0%	31
Cc1cc(C)c2c(c1)[C@@H]1C=CC[C@@H]1[C@H](c1ccc(S(=O)(=O)N3CCOCC3)cc1)N2	33	8%	?	-5	10µM*	-6
CCOC(=O)c1[nH]c2ccc(OCC)cc2c1NC(=O)CN1CCN(c2ccccn2)CC1	-25	4.7µM*	?	-2	7.4µM*	-21
O=C(CN1CCNCC1)Nc1ccccc1Cl	14	?	9%	-3	.	-7
Cc1ccc(CN2CCC(CO)(CC3CCCCO3)CC2)o1 (stereo unspecified)	16	?	-1%	0	-5%	-4
Cc1ccc(NC(=O)COC(=O)CCc2c(C)nc3ncnn3c2C)cc1	37	.	1%	.	.	.
SMILES	HCMV inh	Pf growth 96h	HCV inh	Cycloheximide cs	Pf growth 48h	Shiga toxin inh
Cc1ccc[n+](CC(=O)c2ccc(NC(=O)c3ccccc3)cc2)c1	-36	?	35%	1	?	-15
CC(C)Cc1nnc(NC(=O)C23CC4CC(CC(C4)C2)C3)s1	67	?	10%	5	?	26
CC(C)(C)c1csc(NC(=O)c2ccc3nccnc3c2)n1	28	?	-21%	63*	-8%	80*
CCOc1ccc(NS(=O)(=O)c2c(C)nc3sccn3c2=O)cc1	-100*	20%	0%	-1	-8%	-6
Fc1ccccc1OCc1nc(-c2ccc(-n3cccc3)cc2)no1	-1	.	.	.	.	.
O=C(NNC(=O)c1ccc(F)cc1F)c1ccc2c(c1)OCO2	24	200%	-1%	48*	143%	62*
CCCCCn1c(=O)c2ccccc2n2c(CCl)nnc12	-12	?	-25%	33*	?	35
CCOc1nc(S(=O)(=O)c2ccc(C)cc2)c(Cl)s1	-39	0%[5.75 µM]	-29%	1	0%	16
CN1/C(=C\C(=O)c2cccc([N+](=O)[O-])c2)Sc2ccccc21	-9	161%	10%	38*	226%	97*
CC(C)(C)OC(=O)N1CCC(c2c(C(=O)N3CCN(C(=O)c4ccco4)CC3)cnn2-c2cccc(Cl)c2)CC1	-19	1%	-8%	-1	12µM*	-8
COc1cc(C(=O)Oc2ccc(/C=N/NC(=O)c3ccncc3)cc2)cc(OC)c1OC	22	28%	-12%	1	-6%	-5
COc1cc(-c2nnc(SCC(=O)N3CCCc4ccccc43)o2)cc(OC)c1OC	-8	.	.	.	.	.
Cn1c(Nc2ccccc2)nc2ccccc21	10	?	16%	25*	3%	52
COc1ccc(C(=O)N2CC3(CC(c4cccc(NC(=O)COc5ccc(Cl)cc5)c4)=NO3)C[C@@H]2C(N)=O)cc1 (stereo partly specified)	-20	12µM*	-13%	8	10µM*	26
Oc1ccc(C=NNC(=S)Nc2ccccc2)nc1	-97*	.	.	.	.	.
COc1ccc(C(=O)N/C(=C\c2cn(C)c3ccccc23)C(=O)N2CCN(C)CC2)cc1OC	13	3%	8%	1	-9%	-6
Cn1c(SCC(=O)N2CCN(c3ccccc3)CC2)nnc1-c1c[nH]c2ccccc12	-80*	7.4µM*	?	-5	.	-11
C=CCOc1ccc(/C=C/C(=O)OCC(=O)N2CCN(C(C)=O)CC2)cc1	11	.	10%	.	.	.
O=C(NCCN1CCCCC1)c1cc(COc2c(F)cccc2F)on1	-16	?	-18%	23	?	0
CCCS(=O)(=O)N1CC(=O)N(c2ccccc2F)C(C)(C(=O)NC2CCCCCC2)C1 (stereo unspecified)	0	.	.	.	.	.

Screens deposited in PubChem BioAssay by National Center for Advancing Translational Sciences (NCATS).
